Assay outcomes from PubChem.
POLH inh = blocks human DNA polymerase eta activity; AID 588591; recombinant Pol eta, fluorescent DNA replication assay; hit rate 1.2% among 390,000; Potency, µM (titrated, usually from 114 µM), hits mostly inhibitors
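Pol eta (10 nM) was preincubated with compounds for 15 min at room temperature, after which fluorescent replication substrate (50 nM final) was added to start the reaction. Fluorescence was read kinetically at 0 and 10 min.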
FEN1 inhibitor = human FEN1 inhibition | P39748 | Recombinant FEN1 flap cleavage, fluorescence, 15 min | Potency, µM (series often up to 114 µM), most hits filed as inhibitors | hit rate 0.35% among 390,000 | AID 588795; note: nearly all actives have a fitted effect of over 65% in size
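Concentration–response screening of FEN1 (10 nM): 15 min compound preincubation at room temperature, reaction started with 50 nM substrate and read at 0 and 15 min. Corrected, normalized data were fitted by a four-parameter Hill equation.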
TDP1 block = inhibitors of human tyrosyl-DNA phosphodiesterase TDP1; recombinant TDP1, AlphaScreen DNA substrate cleavage; Q9NUW8; AID 485290; Potency, µM (highest dose often 130 µM), actives largely listed as inhibitors; hit rate 0.28% among 350,000; note: nearly all actives have a fitted effect of over 40% in size
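Steps: enzyme plus compound, 15 min RT; add biotin/phosphotyrosine-FITC oligonucleotide (15 nM final), react 5 min; add donor/acceptor beads (10 ug/ml final), 10 min; read AlphaScreen. Tdp1 at 1 nM final.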
Pol iota inh = inhibitors of human DNA polymerase iota; Q9UNA4; AID 588590; hit rate 1% among 390,000; Potency, µM (doses to about 115 µM), most hits filed as inhibitors; Pol iota fluorescent replication assay, 10 min
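Pol iota at 10 nM preincubated 15 min with compounds at room temperature; reaction started with fluorescent substrate, 50 nM final. Fluorescence read kinetically at 0 and 10 min; buffer-only wells as negative control.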
POLK inh = blocks human DNA polymerase kappa activity; AID 588579; Q9UBT6; purified Pol kappa, fluorescent DNA synthesis assay, 10 min; Potency, µM (top dose mostly 107 µM), most hits filed as inhibitors; hit rate 0.53% among 400,000
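Fluorescent qHTS in 1536-well format: enzyme (10 nM) and compound sat 15 min at room temperature before 50 nM substrate (final) was added. Signal taken at 0 and 10 min; no-enzyme buffer wells were negative controls.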
POLB inh = blocks human DNA polymerase beta activity | Pol beta primer extension/strand displacement, fluorescence kinetic | Potency, µM (doses to about 114 µM), hits mostly inhibitors | hit rate 1.3% among 340,000 | AID 485314 | P06746
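Preincubation: enzyme (10 nM) with compound, 15 min, RT. Reaction: substrate added to 50 nM final. Reads: 0 and 10 min. Analysis: normalized, Hill fit.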
Hits are given with their value; – = inactive; ? = inconclusive; · = no result given; ! = repeats disagree; [ ] = dose if it differs, or a comment. An excerpt weighted towards active compounds, which were near 2.4% of everything screened. Calls come from the whole dose curve; as a rule, active = well fitted curve in the direction sought with a large enough effect; inconclusive = small, poorly fitted or top-dose-only effect, or another doubt; inactive = no such curve, though single readings can be large; an effect the other way counts as inactive or inconclusive.

SMILES	POLH inh	FEN1 inhibitor	TDP1 block	Pol iota inh	POLK inh	POLB inh
Cc1cccc(N2C(=O)CSC23C(=O)N(CC(=O)Nc2cccc(Cl)c2)c2ccccc23)c1 (stereo not drawn)	–	–	–	?	–	–
CN(C)c1ccc(/C=C/c2cc[n+](C)c3ccccc23)cc1	?	35µM	–	79µM	?	?
CCOC(=O)N1CC(C)N(/[N+]([O-])=N/Oc2ccc([N+](=O)[O-])cc2[N+](=O)[O-])CC1C (stereo not drawn)	·	–	–	?	–	·
CC(C)n1c(O)c(C2c3cc(Cl)ccc3Oc3[nH]c(=O)n(C(C)C)c(=O)c32)c(=O)[nH]c1=O (stereo not drawn)	?	–	–	16µM	–	–
C=CCSC1=N/C(=C\c2cc(OC)c3c(c2)OCO3)C(=O)S1	?	–	–	?	–	22µM
Cc1ccc(NC(=O)COC(=O)/C=C/c2ccco2)cc1S(=O)(=O)N(C)C	16µM	–	–	?	–	?
c1ccc2c(c1)[IH]c1ccccc1-2	–	50µM	·	?	–	·
O=C1NC(=O)[C@]2(Cc3ccccc3N3CCN(c4ccccc4)CC32)C(=O)N1Cc1ccccc1 (stereo partly drawn)	20µM	–	–	?	–	–
O=c1[nH]c(=S)[nH]c(O)c1N=Nc1ccc(S(=O)(=O)N2CCc3ccccc32)cc1	–	–	–	–	–	79µM
O=C(O)c1cc[c]([Hg][Cl])cc1	–	25µM	?	1.8µM	–	14µM
CC1=NNC(=O)C1Br (stereo not drawn)	–	–	·	28µM	–	·
CC(=O)c1c(O)n(-c2cccc(Cl)c2)c(=O)[nH]c1=O (tested in a mixture with another compound)	–	–	–	–	–	–
C=C/C(=C/C(=O)C[C@H](C)C[C@@H](C)CC[C@H](O)[C@H](C)C(=O)C[C@@H](O)[C@H](C)[C@@H](C)OC(=O)C[C@@H](O)C1=C(C)C(=O)OC1=O)CC	·	·	–[21 µM]	·	4.7µM	·
CCC1(C)CC(C(N)=S)CCO1 (stereo not drawn)	–	–	–	?	–	–
CCN(CC)c1ccc(/C=C/[N+](=O)[O-])cc1	–	?	–	?	–	–
Cc1ccc(N2C(=O)/C(=C/c3ccc(CN(CCC#N)S(C)(=O)=O)o3)C(=O)NC2=S)cc1	2.2µM	35µM	–	3.2µM	18µM	6.3µM
CC(C)CCCC(C)C1CCC2C3CC(O)[C@@]4(O)CC(O)CC[C@@]4(C)C3CC[C@@]12C (stereo partly drawn)	·	·	–	·	?	·
NC(=O)Cn1cc(C=C2C(=O)NC(=O)NC2=O)c2ccccc21	–	?	·	?	–	–
COc1ccc(C(=O)Nc2ccccc2C(=O)NC(C(=O)NCc2ccco2)C(C)C)cc1 (stereo not drawn)	8.9µM	–	–	–	–	–
CN(C)C1C(=O)C(C(N)=O)C(=O)C2(O)C(=O)C3C(=O)c4c(O)cccc4C(C)(O)C3C(O)C12 (stereo not drawn)	·	·	?	·	2.8µM	·
CCN(CC)C(=O)Cn1cc(S(=O)(=O)CC(=O)NCc2ccc(C)cc2)c2ccccc21	–	–	·	–	–	·
CCCCn1c(N)c(C(=O)OCCOC)c2nc3ccccc3nc21	–	–	·	–	–	–
CCn1c(O)c(C=Nc2ccc(N3CCOCC3)cc2)c(=O)n(CC)c1=S	–	–	–	–	–	18µM
Cc1ccc(N/N=C/C=C/c2ccco2)cc1	–	–	·	–	–	·
C/C=C(\C)C(=O)N[C@@H](c1ccccc1)[C@@H](O)C(=O)O[C@H]1C[C@@]2(O)[C@@H](OC(=O)c3ccccc3)C3[C@](C)(C(=O)[C@H](OC(C)=O)C(=C1C)C2(C)C)[C@@H](O)C[C@H]1OC[C@@]31OC(C)=O (stereo partly drawn)	–	–	–	–	–	–
SMILES	POLH inh	FEN1 inhibitor	TDP1 block	Pol iota inh	POLK inh	POLB inh
C[C@H](N)C(=O)NCC(=O)N[C@H]1CSSC[C@@H](C(=O)O)NC(=O)[C@H](CO)NC(=O)[C@H]([C@@H](C)O)NC(=O)[C@H](Cc2ccccc2)NC(=O)[C@H]([C@@H](C)O)NC(=O)[C@H](CCCCN)NC(=O)[C@@H](Cc2c[nH]c3ccccc23)NC(=O)[C@H](Cc2ccccc2)NC(=O)[C@H](Cc2ccccc2)NC(=O)[C@H](CC(N)=O)NC(=O)[C@H](CCCCN)NC1=O	·	·	–	·	–	·
CCn1c(O)c(C=Nc2ccc(N3CCOCC3)c(Br)c2)c(=O)n(CC)c1=S	–	–	–	–	–	–
CS(=O)c1ccc(-c2nc(-c3ccc(F)cc3)c(-c3ccncc3)[nH]2)cc1 (stereo not drawn)	·	·	–	·	?	·
COc1ccccc1-c1nn2c(=O)cc(CN3CCN(C(=O)Nc4ccc(C)cc4Cl)CC3)nc2s1	–	–	–	–	–	–
CCOc1cccc(OCC)c2c(C)[n+](CC3CCCO3)c(C)c1-2 (stereo not drawn)	45µM	?	·	?	25µM	22µM
O=c1cc(-c2ccc(O)cc2)oc2c([C@H]3O[C@@H](CO)[C@@H](O)[C@@H](O)[C@@H]3O)c(O)cc(O)c12	·	·	–	·	–[12 µM]	·
CN(C)[C@@H]1C(=O)C(C(N)=O)=C(O)[C@@]2(O)C(=O)C3=C(O)c4c(O)cccc4[C@@](C)(O)C3C[C@@H]12 (stereo partly drawn)	–	?	·	?	79µM	·
Cn1cccc1C(=O)OCC(=O)NCc1cccs1	–	–	–	–	–	·
COCCCn1c(N)c(C(=O)NCCC(C)C)c2nc3ccccc3nc21	–	?	?	4.5µM	–	–
Cc1ccc(-n2nc3c(=O)n(CC(=O)NCC(C)c4ccccc4)nc(C)c3c2C)cc1 (stereo not drawn)	–	–	–	–	–	–
CC(=O)Nc1ccc(Cc2nc3ccccc3[nH]2)cc1	–	–	–	–	–	–
CC(C)CCCC1(C)C=Cc2c(O)c3c(c(CCC(C)C)c2O1)OC12C(CC4CC1C(C)(C)OC2(CCC(C)C(=O)O)C4O)C3=O (stereo not drawn)	·	·	–	·	?	·
CC1(C)C(=O)CC[C@]2(C)C3C(=O)C=C4[C@H]5C[C@@](C)(C(=O)O)CC[C@]5(C)CC[C@]4(C)[C@]3(C)CC[C@@H]12 (stereo partly drawn)	–	–	–	–	–	45µM
Nc1c(C(=O)NCc2ccco2)c2nc3ccccc3nc2n1Cc1ccccc1	–	–	–	?	–	?
COc1cc2c(cc1OC)-c1c(OC)c(OC)cc3c1C(C2)N(C)CC3 (stereo not drawn)	–	–	–	11µM	–	–
O=S(=O)(O)c1cc(N=C=S)ccc1/C=C/c1ccc(N=C=S)cc1S(=O)(=O)O	·	·	·	·	35µM	·
N#CSCSC#N	·	·	–	·	·	·
